Inconclusive results are not listed. Where a call stands in place of a potency, no number is given. Activity calls are given as the source filed them. The call rests on the fitted dose curve; in most records, active means well fitted cell-killing curve with a large enough effect; inconclusive means small, poorly fitted or top-dose-only effect; inactive means no such curve, though single readings can be large or run the other way.
Assay: qHTS of pediatric cancer cell lines to identify multiple opportunities for drug repurposing: Primary screen for SK-N-SH cells (AID 1347098);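 further: DMSO served as neutral control and bortezomib at 2.3 µM as positive control; nearly all actives have a fitted effect of over 65% in size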
Details: SK-N-SH viability, CellTiter-Glo luminescence, 48 h; series mostly up to 57 µM
Outline: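 Cells (500-1,000/well) rested 5 h, then received compounds for 48 h; metabolically active cells were measured by CellTiter-Glo luminescence. Final concentrations spanned up to 46 µM (MIPE, 11-point) or 0.59 nM-46 µM (NPC, 8-point) in primary screens, 11-point in follow-ups.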

Compound	Potency	activity change, negative = cytotoxic
C=CCn1c(=O)n([C@@H]2O[C@H](CO)[C@@H](O)[C@H]2O)c2nc(N)[nH]c(=O)c21	inactive	
O=C1c2c(O)cccc2Cc2cccc(O)c21	inactive	
CC1(C)OC(=O)NC1=O	inactive	
CCOc1ccc2ccccc2c1C(=O)N[C@@H]1C(=O)N2[C@@H]1SC(C)(C)[C@@H]2C(=O)O	inactive	
CC1CC(OC(=O)C(O)c2ccccc2)CC(C)(C)N1C (centres undefined)	inactive	
OCC(CO)N[C@H]1C[C@](O)(CO)[C@@H](O)[C@H](O)[C@H]1O	inactive	
CCn1cc(C(=O)O)c(=O)c2cnc(N3CCNCC3)nc21	inactive	
CC1(C)CO[C@@H](CC(=O)O)CN1	inactive	
CCCCC(CC)COC(=O)c1ccccc1O (centres undefined)	inactive	
CCN(CC)C(=O)Nc1ccc(OCC(O)CNC(C)(C)C)c(C(C)=O)c1 (centres undefined)	inactive	
C[C@@H]1CC[C@@]2(OC1)O[C@H]1C[C@H]3[C@@H]4CC[C@H]5C[C@@H](O)CC[C@]5(C)[C@H]4CC(=O)[C@]3(C)[C@H]1[C@@H]2C		-10.6% [at 6 µM] (inactive)
C[C@@H]1CN(c2c(F)c(F)c3c(=O)c(C(=O)O)cn(C4CC4)c3c2F)C[C@H](C)N1	inactive	
Cc1ccc(C(C)C)cc2c(C)ccc1-2	inactive	
Cc1cc(O)cc2c1O[C@](C)(CCC[C@H](C)CCC[C@H](C)CCCC(C)C)CC2	inactive	
COc1ccc(S(=O)(=O)Nc2nnc(CC(C)C)s2)cc1	inactive	
CCCCN1CCCC[C@H]1C(=O)Nc1c(C)cccc1C	inactive	
CC(=O)CCC(=O)O	inactive	

Compound	Potency	activity change, negative = cytotoxic
CN(C)CC[C@@H](c1ccc(Cl)cc1)c1ccccn1	inactive	
NC(=O)NC(=O)Cc1ccccc1	inactive	
CC1=C(C/C=C(\C)CCC[C@H](C)CCC[C@H](C)CCCC(C)C)C(=O)c2ccccc2C1=O	inactive	
COc1ccccc1O	inactive	
Nc1nc2c(ncn2CCC(CO)CO)c(=O)[nH]1	inactive	
N[C@H]1C(O)O[C@H](CO)[C@@H](O)[C@@H]1O (some centres undefined)	inactive	
C[C@@H](O)[C@H](N)C(=O)O	inactive	
CC1(C)[C@@H]2CC[C@@]1(C)C(=O)C2	inactive	
C[C@@H]1CCN(C(=O)[C@H](CCCN=C(N)N)NS(=O)(=O)c2cccc3c2NC[C@H](C)C3)[C@@H](C(=O)O)C1	inactive	
Nc1ccc(S(=O)(=O)Nc2ccccc2)cc1	inactive	
Oc1cccc(O)c1	inactive	
NCCNCCNCCNCCN		-8.89% [at 11.4 µM] (inactive)
C[C@H](N)[C@H](O)c1cccc(O)c1	inactive	
O=C(Oc1ccccc1C(=O)O)c1ccccc1O	inactive	
Nc1ccc(S(=O)(=O)NC(=O)c2ccccc2)cc1	inactive	
Cc1cc2nc3c(=O)[nH]c(=O)nc-3n(C[C@H](O)[C@H](O)[C@H](O)CO)c2cc1C	inactive	
O=C1O[C@H]([C@@H](O)CO)C(O)=C1O	inactive	

From PubChem BioAssay (NCATS)
